Data on 40 sequences can be found in the supplement of paper PMC6555819.

The test has as its system VDR:RXRa (NR concentration 270 nM, RXRa partner concentration 90 nM). The test is described as follows: PBM binding z-score (relative to random genomic background probes); higher = stronger binding; sequences stand for … in GC…GCGATTGACAGCGTAGAATGAAGG
Here is the method: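 Protein-binding microarray (Agilent 4x180K custom design, double-stranded 60-nt probes: 5' GC cap, 34-nt variable region, 24-nt constant primer region; full probe sequence given). Purified or IVT nuclear receptor:RXRα heterodimers (3:1 NR:RXRα, mostly 270:90 nM) or homodimers were incubated for 1 h in PBS with 2% milk and no ligand, then detected with Alexa488 antibodies. Fluorescence from o1-orientation probes (~5 replicates averaged) was converted to z-scores against 500 random hg19 background probes. Variable regions are seed direct-repeat (DR0–DR5) sites, all their single-nucleotide variants and half-site ablations.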
Regarding TCTTGTAGATCAAGCAGATTAAGAAAGCCTGAGT, the PBM binding z-score came to 0.437.

Consider ATCTCTAGGTAAAAGTTCAGGGAATCCCGAGGAT, for which the PBM binding z-score amounted to 1.54.

In the case of CGTCAAAGTTCAACTAAGGGAACGTAAAGCACGC, the PBM binding z-score came to 4.35.

The sequence CTCGAAAGGTCGTGCTCAGGTGAGGATACCAAAC registered a PBM binding z-score of 3.3.

CAAACTAGGTTAAGAGGTCAAAGTCCGCTTCCCG returned a PBM binding z-score of 5.21.

Turning to TAGCCTAGGGCAGATCGGGCCAGTATACGCTATA, the PBM binding z-score is -0.562.

ACTAGCAGGCCAACTTTGGGTCACTCAAACAAAG yielded a PBM binding z-score of 0.536.

Take TCTTGTAGATCAATAGGAGGTTAAGAAAGATCGA: the PBM binding z-score was determined as 0.721.

ATATGTAGGTTACATCCGGGTCATTTAGGCTATG had a PBM binding z-score of 3.9.

CCTACTGGGCCAAGGTCATTTATCAGTCAAAGCA showed a PBM binding z-score of 3.13.

For the sequence CGAACTAGCTCATTGACAGGACAGTGAATAGTAA, the PBM binding z-score is -0.486.

Take TCAGAGAGGTGAAGGTAACTCAGGTACGCAGTCG: the PBM binding z-score was 0.999.

The sequence TAGCCTAGGTCAGATCGGGCCAGTATTCGCTATA returned a PBM binding z-score of 0.465.

Sequence CCTATTAGTTGACGATAAGGGCAACCGAAGCTCG yielded a PBM binding z-score of 0.128.

TCATATAGGTAAAAGGTGAAAGCCGGTGTGGTAA displayed a PBM binding z-score of 1.62.

CCGACTGGGGCAGAAAGGTTCCCATACCATCCGG had a PBM binding z-score of -0.573.

On to AGAACGAGGGCACGCTGAGTTGATTGCAGAGTAG, for which the PBM binding z-score amounted to 2.04.

In the case of ACAGACAGGTGACTGAAGGTAACTCAGCTGGACG, the PBM binding z-score is -0.404.

The sequence TGAATGAGGTTATAAGGTCAGGGAACGTTGCAAA displayed a PBM binding z-score of 4.04.

Take CCTCGGAGGACAGAAGGTCAGCGCTGTCCGCTTT: the PBM binding z-score stood at 1.22.

As for CCTATTAGTTGACCATAAGCGCAACCGAAGCTCG, the PBM binding z-score stood at 1.05.

As to TCTACCAGGCCAGAGGGTCACTCAAGAGGTACGG, the PBM binding z-score came out at 2.1.

In the case of CCGGCTGGGGCAAGGTTACCATAACGCACAGCCA, the PBM binding z-score is -0.269.

The sequence CCGACTGGGGCATAAGGTTACAATAAGCCAGCCC yielded a PBM binding z-score of 0.392.

On to CCTCGGAGGACAGAAGGTCAGTGCTGTCCGCTTT, for which the PBM binding z-score is 0.863.

AGAACGAGGTTACCAAAGATCAGGGAAACGCTTG displayed a PBM binding z-score of 1.32.

Sequence TCTATTAGTTGAAGGGCAACCTACGAGTCCGTTT had a PBM binding z-score of 0.986.

Take ACAGGCAGGTGAGTGAAGGTAACTCAGCTGGACG: the PBM binding z-score is -0.417.

In the case of CAAACTAGTTCACAGAGGTCAAAGTCCGTGCGTA, the PBM binding z-score came to 7.47.

CGAACTAGGTCAGAACAGGACGGTGAAGGATGAT came in with a PBM binding z-score of 0.0677.

ATCTCCAGGTAAAGTTCAGTGAAAGATCGATAGA: the PBM binding z-score came to 1.83.

Turning to TCTAGCAGGCCAGAGGGTCACTGAAGAGGTACGG, the PBM binding z-score turned out to be 1.52.

CCTACTGGGCCATTCAGAGGTCATTGAACATATG: the PBM binding z-score came out at 4.16.

GGATCGAGGGCATTCGAGTTGATAGCATGGCGAT displayed a PBM binding z-score of 3.52.

Consider TAGTCTAGGTCATTGGGCCAGTATAGTACGCATC, for which the PBM binding z-score was 2.5.

In turn, CCAACTGGGCCATTCAGAGGTCATTGATCATATG had a PBM binding z-score of 3.92.

CCTACTGGGCCAAGATCATTGATCAGTCAAAGCA: the PBM binding z-score was -0.601.

Sequence CCTTACGGGTCAAGAGGTTATAGCACGACGAGCG displayed a PBM binding z-score of 4.09.

With TCATATAGGTAAATGCTAGGCGAAAGTCCGATCT, the PBM binding z-score is 0.812.

ACAGACAGGTGATGAAGGTAACCCAGGCTATCAT displayed a PBM binding z-score of -0.00497.
